Assay outcomes as filed in PubChem BioAssay.
Shown are actives, neighbours in structure and some others; about 4.3% of the full set was active somewhere.
Peg3 promoter: Peg3 promoter-driven luciferase inhibitors, primary screen, cell-based, HeLa, luciferase luminescence; HeLa PEG-Prom luciferase reporter, overnight; 360,000 compounds, 1.7% hits; inhibition, % at 20 µM;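 active means inhibition of at least 50% at 20 µM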
CHOP inh: inhibitors of CHOP promoter induction, primary screen, cell-based, unfolded protein response, luciferase reporter; CHO-K1 CHOP-promoter luciferase, tunicamycin-induced, 15-18 h; inhibition, % at 10 µM; 220,000 compounds, 3.8% hits;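 active means compounds that reduced the stress-induced luciferase reporter signal by more than about 70% of percent inhibition, limit read from the data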;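 further: 0% = tunicamycin plus vehicle and 100% = wells without tunicamycin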
TRPM1 prom inh: inhibitors of MITF-dependent TRPM1 promoter reporter, primary screen, cell-based, SK-MEL-5, single point, luciferase; SK-MEL-5 TRPM1 promoter luciferase, 24 h; inhibition, % at 12.5 µM; 330,000 compounds, 0.83% hits;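 active means mean inhibition across replicates of 60% or more, whatever share of single replicates reaches that level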
HIF-2a block: HIF-2a reporter inhibitors, primary screen, luminescence, 786-0 RCC cells | 786-0 RCC cells HIF-2a reporter, luciferase luminescence, overnight | inhibition, % at 18.8 µM | 360,000 compounds, 0.72% hits;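 active means inhibition of the luminescence signal of 40% or more relative to plate controls, in a single-dose primary screen at 18.75 µM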
KKLEB tox: cytotoxicity in KKLEB CF airway cells, primary screen, cytotoxicity control for CF NF-kB inhibitor project, cell-based, uHTS, fluorescence assay plates; KKLEB CF airway cells viability, ATPlite luminescence, overnight; hits give low values; cells stimulated with P. aeruginosa culture filtrate; activity change (cytotoxicity), % at 5 µM; 360,000 compounds, 0.36% hits; AID 602141, 2011;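 active means corrected activity change at or below -50% at 5 µM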
CF NFkB block: inhibitors of PAF-induced NF-kB signaling, primary screen, cell-based, GFP fluorescence, uHTS; 360,000 compounds, 0.86% hits; KKLEB NF-kB-GFP reporter, GFP fluorescence overnight; inhibition, % at 5 µM; AID 588850, 2011;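 active means at least 50% inhibition at 5 µM, scaled per plate between neutral and stimulator controls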;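 further: PAF is a Pseudomonas aeruginosa culture filtrate used as stimulus; plate controls were PAF-stimulated DMSO wells for no effect and unstimulated DMSO wells for full effect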
* hit, by the source's call; x = no result shown.

SMILES	Peg3 promoter	CHOP inh	TRPM1 prom inh	HIF-2a block	KKLEB tox	CF NFkB block
COc1ccc(-c2nn(-c3ccccc3)cc2C(=O)n2nnc3ccccc32)cc1	56*	-33	3	16	-25	30
CC1(c2ccccc2Br)NC(=O)N(CC(=O)NC2CCCCC2)C1=O (stereo unspecified)	8	x	-4	16	5	2
CCCCc1ccc(NC2=NCC(=O)N2CCc2ccccc2)cc1	1	95*	-8	11	4	6
Nc1ccccc1-n1c(=O)n(Cc2ccccc2F)c(=O)c2[nH]cnc21	5	x	-10	12	-5	15
O=C(CCN1C(=O)/C(=C/c2ccccc2Cl)SC1=S)NN1CCOCC1	-4	x	-12	1	11	-18
C=CCN(CC=C)CCOc1cccc2ccccc12	-5	76*	-7	12	8	2
Cc1cc(C)c2nc3nc(C)c(C)cc3c(N)c2c1	66*	30	41	-10	-3	-115
Cc1cccc2sc(N(CCCN(C)C)C(=O)c3nc4ccccc4s3)nc12	48	75*	73*	0	-13	37
O=C1C=CC(=O)c2c(O)c(N3CCN(CCOCCO)CC3)c(Br)c(O)c21	53*	x	97*	87*	2	6
COc1cc(/C=C(\C#N)c2ccccn2)ccc1OCC(=O)Nc1c(Cl)cccc1Cl	13	4	-11	2	-4	-7
Cc1cc(C(=O)O)cc(S(=O)(=O)Nc2ccccc2C(=O)NC2CC2)c1C	9	x	-1	-5	1	-11
Cc1ccccc1NC(=O)c1ccc(OCc2c(C)noc2C)cc1	-4	x	-10	-9	-4	-10
CC(=O)NCCNc1nc2cc(-c3cscc3C)sc2c(=O)n1C	-7	x	x	-14	-2	-4
Nc1c(C(O)(C(F)(F)F)C(F)(F)F)cc(C(O)(C(F)(F)F)C(F)(F)F)c2ccccc12	34	95*	0	41*	-8	2
COc1cccc(/C=C2\SC(=S)N(CCCC(=O)NC3=NCCS3)C2=O)c1	29	x	12	87*	-2	-14
O=C(NC1CCCCC1)N1CCC(c2nc3ccc(Cl)cc3[nH]2)CC1	6	79*	1	12	-12	13
O=C1C=CC(=O)c2c(O)c(N3CCN(CCO)CC3)c(Cl)c(O)c21	102*	x	99*	90*	15	-23
CN(C)c1ccc(NC(=O)CN2C(=O)CC(c3ccccc3)=Nc3ccccc32)cc1	31	91*	27	24	0	10
CCOC(=O)c1c(NC(=O)C(C)NCc2ccco2)sc2c1CCC(C)C2 (stereo unspecified)	15	73*	7	10	-14	2
COc1ccc(-c2nsc3c(N4CCCCC4)ncnc23)cc1	49	82*	65*	60*	-62*	-26
Cc1cc([N+](=O)[O-])nn1CC(=O)NCc1ccc(Cl)cc1	21	x	4	16	3	13
O=c1c2ccccc2n(Cc2cccc(F)c2)c(=O)n1C1CCCC1	32	82*	-9	38	-2	8
CCN(CCn1cccn1)C(=O)CCc1nnc(C2(c3ccc(Cl)cc3)CCC2)o1	-186	-29	-40	-189	9	-2
Cc1cccc(NC(=O)Nc2ccc(C)cc2Br)c1	-154	90*	-31	-209	-20	15
COCCNC(=O)c1c(N)n(-c2ccccc2)c2nc3ccccc3nc12	21	-10	2	-1	-6	2
O=C(CCCCCNc1nc(=S)[nH]c2ccccc12)NCCc1c[nH]c2ccccc12	51*	44	15	19	4	13
Cc1cc(OCC(=O)Nc2cc(-c3nn4c(C)nnc4s3)ccc2C)ccc1Cl	10	95*	-5	-5	-10	2
